Unmarked numbers belong to inactive results. The list shows a part of the results. Activity calls are given as the source filed them. Rule as the data show it, unless noted: active = inhibition above about 23%; inactive = the rest.
Tested on: not listed separately
Assay: cytotoxicity in rat IEC-6 cells, cytotoxicity control for KLF5 inhibitor project, cell-based, luminescence, triplicate (AID 1905);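 also: cells exposed to compounds for 48 hours before viability read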
Settings: IEC-6 rat intestinal cells, viability luminescence; at 4 µM; active compounds read high

SMILES	inhibition
COc1ccc(Nc2cc(C)nc(-n3nc(C)cc3C)n2)cc1	60.9% (active)
CCNC(=O)CCc1nc(-c2ccc(C(C)(C)C)cc2)no1	-2.69%
CN(c1ccc2nc3ccccc3c(=O)n2n1)C1CCCCC1	9.18%
CN(CCO)c1ccc(/C=N/Nc2nncc3ccccc23)cc1	-0.69%
Cc1ccc(/C=N/NC(=O)COc2ccccc2-c2ccccc2)cc1	74.2% (active)
CSc1nc(N(C)NC(=O)c2cccc(C)c2)c2ccccc2n1	73.4% (active)
COc1cccc(/C=N/Nc2ncc(C(F)(F)F)cc2Cl)c1O	0.75%
CC(=O)c1ccc(Oc2cc(C)nc(-n3nc(C)cc3C)n2)cc1	57.9% (active)
CCOc1cc(C(=O)N2CCc3cc(OC)c(OC)cc3C2)ccc1OC(F)F	59.4% (active)
CCn1c(SCC(=O)Nc2nccs2)nnc1-c1ccncc1	8.72%
COc1ccccc1C1C2=C(COC2=O)Nc2cc3c(cc21)OCO3 (configuration not stated)	82.9% (active)
CCOc1ccccc1NC(=O)Cn1nnc(C(=O)NCc2cccs2)c1N	58.1% (active)
Cn1nccc1C(=O)NC1CCCc2c1cnn2-c1ccc(F)cc1F (configuration not stated)	13.8%
C[C@@H]1C[C@@H]2O[C@H]2/C=C\C=C\C(=O)Cc2c(Cl)c(O)cc(O)c2C(=O)O1	38% (active)
COc1ccc(C(=O)Nc2ccccc2C(=O)N/N=C/c2ccc(O)c(OC)c2)cc1	4.51%
CCOC(=O)c1sc(NC(=O)c2sc(C)nc2C)nc1C	2.65%
CCOC(=O)CSC1=C(C#N)C(c2sccc2C)CC(=O)N1 (configuration not stated)	57.3% (active)
Cc1ccc2[nH]c(=O)c(CN(CCCN(C)C)C(=O)Nc3cccc(Cl)c3)cc2c1	6.49%
COc1ccccc1N1CCN(C(=O)c2cc(=O)c3cc(C)cc(C)c3o2)CC1	58.2% (active)
O=c1cc(-c2ccccc2)[nH]c2cc(F)ccc12	59.3% (active)

Biological target: Nuclear receptor coactivator 3 (Homo sapiens) (UniProt Q9Y6Q9)
Assay: SRC3 coactivator transcriptional activity inhibitors, confirmation, cell-based, luminescence, quadruplicate (AID 588792;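 active = mean inhibition over 43.08%, the solvent-only control mean plus 3 SD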;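 also: 0% = DMSO treated cells and 100% = gossypol at 36 µM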)
Settings: HEK293 GAL4-SRC3 luciferase reporter, at 3.6 µM, active compounds read high

Sequence of Nuclear receptor coactivator 3 (Homo sapiens) (Q9Y6Q9 whole entry, looked up): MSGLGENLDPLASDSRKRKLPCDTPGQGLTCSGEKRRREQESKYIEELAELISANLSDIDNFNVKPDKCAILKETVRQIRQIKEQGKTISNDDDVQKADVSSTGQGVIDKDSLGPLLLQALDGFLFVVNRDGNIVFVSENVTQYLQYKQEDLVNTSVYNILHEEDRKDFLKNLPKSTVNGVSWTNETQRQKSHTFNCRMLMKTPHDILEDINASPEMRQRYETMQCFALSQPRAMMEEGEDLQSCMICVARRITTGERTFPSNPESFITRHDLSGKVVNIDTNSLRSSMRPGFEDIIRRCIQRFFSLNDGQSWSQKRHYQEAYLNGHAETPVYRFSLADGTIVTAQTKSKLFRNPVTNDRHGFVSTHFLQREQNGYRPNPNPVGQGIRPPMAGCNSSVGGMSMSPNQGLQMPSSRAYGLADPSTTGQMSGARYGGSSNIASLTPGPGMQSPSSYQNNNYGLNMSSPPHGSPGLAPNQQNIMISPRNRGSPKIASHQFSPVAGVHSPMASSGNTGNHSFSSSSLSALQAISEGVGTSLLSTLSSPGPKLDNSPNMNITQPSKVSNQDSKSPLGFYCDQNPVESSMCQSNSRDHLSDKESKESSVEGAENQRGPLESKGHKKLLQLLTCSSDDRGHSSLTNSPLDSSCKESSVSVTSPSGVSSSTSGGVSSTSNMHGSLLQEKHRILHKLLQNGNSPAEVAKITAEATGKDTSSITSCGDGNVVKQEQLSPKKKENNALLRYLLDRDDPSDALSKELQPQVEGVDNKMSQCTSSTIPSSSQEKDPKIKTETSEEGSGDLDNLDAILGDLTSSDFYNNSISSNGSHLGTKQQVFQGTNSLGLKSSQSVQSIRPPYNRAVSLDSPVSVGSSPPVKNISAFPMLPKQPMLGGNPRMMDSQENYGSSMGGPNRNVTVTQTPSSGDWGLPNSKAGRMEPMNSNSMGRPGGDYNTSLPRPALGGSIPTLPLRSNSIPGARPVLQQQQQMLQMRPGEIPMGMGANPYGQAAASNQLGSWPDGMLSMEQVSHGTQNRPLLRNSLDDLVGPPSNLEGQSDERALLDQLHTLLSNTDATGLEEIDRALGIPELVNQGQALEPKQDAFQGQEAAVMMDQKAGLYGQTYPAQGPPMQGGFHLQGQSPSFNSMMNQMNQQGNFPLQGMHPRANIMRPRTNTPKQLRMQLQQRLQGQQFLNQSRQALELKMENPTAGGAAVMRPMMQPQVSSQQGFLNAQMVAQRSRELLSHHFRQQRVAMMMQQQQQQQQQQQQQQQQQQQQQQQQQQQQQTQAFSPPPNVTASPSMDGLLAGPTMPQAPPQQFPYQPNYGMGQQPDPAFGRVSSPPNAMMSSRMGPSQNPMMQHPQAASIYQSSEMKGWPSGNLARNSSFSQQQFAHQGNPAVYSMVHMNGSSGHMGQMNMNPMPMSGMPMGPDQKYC

SMILES	inhibition
CN(c1ccc2nc3ccccc3c(=O)n2n1)C1CCCCC1	59.8% (active)
CC1CC2=C(CC1/C=N/NC(N)=S)C(C)(C)CCC2 (configuration not stated)	50.9% (active)
C[C@@H]1C[C@@H]2O[C@H]2/C=C\C=C\C(=O)Cc2c(Cl)c(O)cc(O)c2C(=O)O1	62.2% (active)

Tested on: transactivating tegument protein VP16 (Human herpesvirus 1), Gal4-VP16 luciferase reporter
Assay: VP16 transactivation inhibitors, counter-screen for SRC3 inhibitor project, cell-based, luminescence, high throughput (AID 588794; in the data active = inhibition above about 30%)
Settings: mammalian cells, VP16-driven luciferase reporter luminescence; at 3.6 µM; active compounds read high

SMILES	inhibition
CN(c1ccc2nc3ccccc3c(=O)n2n1)C1CCCCC1	48.9% (active)
CC1CC2=C(CC1/C=N/NC(N)=S)C(C)(C)CCC2 (configuration not stated)	30.1% (active)
C[C@@H]1C[C@@H]2O[C@H]2/C=C\C=C\C(=O)Cc2c(Cl)c(O)cc(O)c2C(=O)O1	74.4% (active)

Biological target: Nuclear receptor coactivator 1 (Homo sapiens) (UniProt Q15788)
Assay: SRC1 coactivator transcriptional activity inhibitors, confirmation, cell-based, luminescence, quadruplicate (AID 588820;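 active = mean inhibition above 46.68%, the untreated control wells mean plus 3 SD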;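 also: 0% = DMSO wells and 100% = gossypol 36 µM treated wells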)
Settings: HEK293 GAL4-SRC1 luciferase reporter, at 3.6 µM, active compounds read high

Sequence of Nuclear receptor coactivator 1 (Homo sapiens) (Q15788 whole entry, looked up): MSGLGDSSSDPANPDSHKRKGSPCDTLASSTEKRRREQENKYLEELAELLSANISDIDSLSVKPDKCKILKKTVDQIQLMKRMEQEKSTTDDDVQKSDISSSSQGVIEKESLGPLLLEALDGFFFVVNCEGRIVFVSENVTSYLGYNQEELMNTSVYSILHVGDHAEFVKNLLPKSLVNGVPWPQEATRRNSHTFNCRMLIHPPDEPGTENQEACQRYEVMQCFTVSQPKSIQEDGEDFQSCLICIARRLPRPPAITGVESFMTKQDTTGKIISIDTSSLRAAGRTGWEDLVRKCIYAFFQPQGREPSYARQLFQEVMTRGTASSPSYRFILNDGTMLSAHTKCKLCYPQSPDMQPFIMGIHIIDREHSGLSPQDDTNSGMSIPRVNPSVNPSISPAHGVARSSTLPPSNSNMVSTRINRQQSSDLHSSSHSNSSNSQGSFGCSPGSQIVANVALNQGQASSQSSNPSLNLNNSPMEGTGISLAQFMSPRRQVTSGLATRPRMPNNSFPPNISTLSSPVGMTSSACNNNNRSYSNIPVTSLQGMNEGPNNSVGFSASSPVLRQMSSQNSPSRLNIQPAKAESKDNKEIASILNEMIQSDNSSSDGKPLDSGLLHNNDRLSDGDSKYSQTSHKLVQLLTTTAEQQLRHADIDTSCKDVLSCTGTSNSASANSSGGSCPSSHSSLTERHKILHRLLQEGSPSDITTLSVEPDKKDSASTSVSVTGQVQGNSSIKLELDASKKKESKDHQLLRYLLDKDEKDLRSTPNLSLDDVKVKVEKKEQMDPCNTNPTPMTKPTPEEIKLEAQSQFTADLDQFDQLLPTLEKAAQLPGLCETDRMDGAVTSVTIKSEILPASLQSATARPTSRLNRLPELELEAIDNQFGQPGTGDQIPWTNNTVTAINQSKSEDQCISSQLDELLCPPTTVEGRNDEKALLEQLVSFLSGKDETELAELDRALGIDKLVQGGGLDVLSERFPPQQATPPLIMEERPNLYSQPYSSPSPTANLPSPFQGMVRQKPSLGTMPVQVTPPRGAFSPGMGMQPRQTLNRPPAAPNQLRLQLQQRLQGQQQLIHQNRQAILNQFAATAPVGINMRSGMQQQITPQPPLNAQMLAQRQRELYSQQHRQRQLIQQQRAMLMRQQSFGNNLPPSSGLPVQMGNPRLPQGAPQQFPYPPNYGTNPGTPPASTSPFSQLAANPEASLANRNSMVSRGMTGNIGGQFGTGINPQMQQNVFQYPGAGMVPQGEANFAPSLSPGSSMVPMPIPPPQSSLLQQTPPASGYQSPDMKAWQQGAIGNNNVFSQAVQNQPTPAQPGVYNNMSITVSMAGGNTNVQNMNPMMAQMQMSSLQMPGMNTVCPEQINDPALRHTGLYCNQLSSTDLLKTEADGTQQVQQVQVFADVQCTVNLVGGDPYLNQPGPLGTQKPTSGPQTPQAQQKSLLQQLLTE

SMILES	inhibition [%]
CN(c1ccc2nc3ccccc3c(=O)n2n1)C1CCCCC1	-5.95
CC1CC2=C(CC1/C=N/NC(N)=S)C(C)(C)CCC2 (configuration not stated)	32.9
C[C@@H]1C[C@@H]2O[C@H]2/C=C\C=C\C(=O)Cc2c(Cl)c(O)cc(O)c2C(=O)O1	-17.6

Tested on: not listed separately
Assay: VP16 transactivation inhibitors, counter-screen for SRC1 inhibitor project, cell-based, luminescence, high throughput (AID 588824; in the data active = inhibition above about 25%)
Settings: cell-based VP16 transactivation luciferase luminescence; at 3.6 µM; active compounds read high

SMILES	inhibition
CN(c1ccc2nc3ccccc3c(=O)n2n1)C1CCCCC1	23.2%
CC1CC2=C(CC1/C=N/NC(N)=S)C(C)(C)CCC2 (configuration not stated)	33.7% (active)
C[C@@H]1C[C@@H]2O[C@H]2/C=C\C=C\C(=O)Cc2c(Cl)c(O)cc(O)c2C(=O)O1	72% (active)

Biological target: Receptor-interacting serine/threonine-protein kinase 2 (Homo sapiens) (UniProt O43353)
Assay: NOD2-RIPK2 binding disruptors, retest, confirmation, fluorescence, CHO cells, BLA complementation, triplicate (AID 624370;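 active = mean inhibition across replicates above a set limit taken from the earlier primary screen, cut at about 21% in these data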;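 also: 0% = DMSO-only wells and the high end = clavulanate BLA-blocked wells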)
Settings: CCF4 FRET, at 4.98 µM, active compounds read high

Sequence of Receptor-interacting serine/threonine-protein kinase 2 (Homo sapiens) (O43353 whole entry, looked up): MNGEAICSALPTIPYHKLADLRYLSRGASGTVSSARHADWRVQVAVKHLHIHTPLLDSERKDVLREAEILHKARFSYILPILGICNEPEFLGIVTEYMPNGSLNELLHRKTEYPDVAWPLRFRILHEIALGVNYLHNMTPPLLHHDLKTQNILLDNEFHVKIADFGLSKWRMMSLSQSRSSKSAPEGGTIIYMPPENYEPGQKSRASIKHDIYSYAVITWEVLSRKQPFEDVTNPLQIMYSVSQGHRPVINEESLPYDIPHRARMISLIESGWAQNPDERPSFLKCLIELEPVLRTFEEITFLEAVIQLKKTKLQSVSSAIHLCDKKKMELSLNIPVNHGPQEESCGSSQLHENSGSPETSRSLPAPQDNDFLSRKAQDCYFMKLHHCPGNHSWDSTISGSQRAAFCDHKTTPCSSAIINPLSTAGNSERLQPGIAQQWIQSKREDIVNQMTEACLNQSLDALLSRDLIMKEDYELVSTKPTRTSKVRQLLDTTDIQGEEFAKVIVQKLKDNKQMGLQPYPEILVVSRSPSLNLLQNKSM

SMILES	inhibition
O=C1C=C(c2ccc(Cl)cc2)C(=O)N1Nc1ccccc1	90.3% (active)
O=C(Nc1ccccc1)c1nnsc1S(=O)(=O)c1ccc(Cl)cc1	65.2% (active)
CC1CC(C)CN(S(=O)(=O)c2cccc(C(=O)N3C(=O)c4cccc(N)c4C3=O)c2)C1 (configuration not stated)	34.1% (active)
O=C(/C=C/c1ccc(Cl)c([N+](=O)[O-])c1)c1ccc(O)cc1	31.7% (active)

Tested on: not listed separately
Assay: beta-lactamase reporter inhibitors in CHO cells, confirmation, artefact control for NOD2-RIPK2 interaction inhibitor project, cell-based, CHO-K1 CMV-bla, CCF4 FRET, fluorescence (AID 624371;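 active = mean inhibition above the low-control mean inhibition plus three low-control SD, cut at about 11% in these data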;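 also: 0% = DMSO only wells and 100% = clavulanate high control wells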)
Settings: CCF4 FRET ratio, counterscreen, at 4.98 µM, active compounds read high

SMILES	inhibition
O=C1C=C(c2ccc(Cl)cc2)C(=O)N1Nc1ccccc1	14.8% (active)
O=C(Nc1ccccc1)c1nnsc1S(=O)(=O)c1ccc(Cl)cc1	10.3%
CC1CC(C)CN(S(=O)(=O)c2cccc(C(=O)N3C(=O)c4cccc(N)c4C3=O)c2)C1 (configuration not stated)	33.2% (active)
O=C(/C=C/c1ccc(Cl)c([N+](=O)[O-])c1)c1ccc(O)cc1	-1.48%

Biological target: Photoreceptor-specific nuclear receptor (Homo sapiens) (UniProt Q9Y5X4)
Assay: NR2E3 agonist confirmation in cells, cell-based, luminescence, CHO-S two-hybrid (AID 624378;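 active = average inhibition above a cutoff equal to the mean inhibition of all tested compounds plus one SD, cut at about 70% in these data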;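 also: 0% = DMSO in NR2E3 cells and 100% = DMSO in cells lacking NR2E3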)
Settings: CHO-S mammalian two-hybrid NR2E3-NCOR, luciferase luminescence; at 3.98 µM; active compounds read high

Sequence of Photoreceptor-specific nuclear receptor (Homo sapiens) (Q9Y5X4 whole entry, looked up): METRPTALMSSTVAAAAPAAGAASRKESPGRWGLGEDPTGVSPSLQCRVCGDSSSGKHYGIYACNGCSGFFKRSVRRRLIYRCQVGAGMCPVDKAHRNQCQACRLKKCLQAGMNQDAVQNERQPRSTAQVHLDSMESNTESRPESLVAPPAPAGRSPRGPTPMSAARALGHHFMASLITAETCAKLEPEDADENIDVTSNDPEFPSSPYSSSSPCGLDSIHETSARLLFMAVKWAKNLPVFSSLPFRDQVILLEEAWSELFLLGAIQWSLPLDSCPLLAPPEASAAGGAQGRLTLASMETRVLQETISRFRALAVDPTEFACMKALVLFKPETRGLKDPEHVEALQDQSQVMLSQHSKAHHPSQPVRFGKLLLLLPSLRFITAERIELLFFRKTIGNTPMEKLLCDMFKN

SMILES	inhibition
CCNC(=O)CCc1nc(-c2ccc(C(C)(C)C)cc2)no1	73.5% (active)
CN(c1ccc2nc3ccccc3c(=O)n2n1)C1CCCCC1	43.9%
COc1cccc(/C=N/Nc2ncc(C(F)(F)F)cc2Cl)c1O	83% (active)
Cn1nccc1C(=O)NC1CCCc2c1cnn2-c1ccc(F)cc1F (configuration not stated)	96.4% (active)
COc1cc(NC(=O)c2ccccc2NS(=O)(=O)c2ccc(Cl)s2)cc(OC)c1	99.6% (active)
COc1ccc(C(=O)Nc2ccccc2C(=O)N/N=C/c2ccc(O)c(OC)c2)cc1	42.1%

Tested on: not listed separately
Assay: GAL4-VP16 reporter modulators, confirmation, counter-screen for NR2E3 agonist project, cell-based, luminescence, CHO-S, high throughput (AID 624379;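 active = mean inhibition above a cutoff equal to the average over all tested compounds plus one standard deviation, cut at about 70% in these data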;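 also: luciferase from a UAS reporter driven by GAL4-VP16 transactivation; 0% = DMSO with VP16-transfected cells and 100% = DMSO with cells lacking VP16; higher means less reporter light so more repression of VP16 activity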)
Settings: CHO-S GAL4-VP16 luciferase reporter, at 3.98 µM, active compounds read high

SMILES	inhibition
CCNC(=O)CCc1nc(-c2ccc(C(C)(C)C)cc2)no1	77.8% (active)
CN(c1ccc2nc3ccccc3c(=O)n2n1)C1CCCCC1	10.8%
COc1cccc(/C=N/Nc2ncc(C(F)(F)F)cc2Cl)c1O	75.5% (active)
Cn1nccc1C(=O)NC1CCCc2c1cnn2-c1ccc(F)cc1F (configuration not stated)	86.3% (active)
COc1cc(NC(=O)c2ccccc2NS(=O)(=O)c2ccc(Cl)s2)cc(OC)c1	90.3% (active)
COc1ccc(C(=O)Nc2ccccc2C(=O)N/N=C/c2ccc(O)c(OC)c2)cc1	-33%

Reference: PubChem BioAssay
